Test [1] can be described thus: qHTS assay to identify small molecule antagonists of the glucocorticoid receptor (GR) signaling pathway - cell viability counter screen (AID 720693). Also: nearly all actives have a fitted effect of over 55% in size. Also: potency is read from the fitted curve at half-maximal effect. Background: qHTS replaces the single test concentration by a dilution series.
A short description of test [2]: qHTS assay for identifying genotoxic compounds that show differential cytotoxicity against isogenic chicken DT40 cell lines with known DNA damage response pathways - wild type cell line (AID 743012). Also: nearly all actives have a fitted effect of over 60% in size. Also: potency is read from the fitted curve at half-maximal effect. An outline of the steps: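 Quantitative HTS on parental DT40 cells: 40 h compound treatment at 37 C/5% CO2, with viability then determined by CellTiter-Glo luminescence. Values serve as the DNA repair-proficient reference for differential cytotoxicity.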

Test [3] can be described thus: qHTS assay for identifying genotoxic compounds that show differential cytotoxicity against isogenic chicken DT40 cell lines with known DNA damage response pathways - Rev3 mutant cell line (AID 743014). Also: nearly all actives have a fitted effect of over 55% in size. Also: potency is read from the fitted curve at half-maximal effect.
The nature of test [4]: qHTS assay for identifying genotoxic compounds that show differential cytotoxicity against isogenic chicken DT40 cell lines with known DNA damage response pathways - Rad54/Ku70 mutant cell line (AID 743015). Also: nearly all actives have a fitted effect of over 60% in size. Also: potency is read from the fitted curve at half-maximal effect.
Test [5] can be described thus: qHTS assay to identify small molecule antagonists of the androgen receptor (AR) signaling pathway - cell viability counter screen (AID 743033; also: nearly all actives have a fitted effect of over 45% in size; also: potency is read from the fitted curve at half-maximal effect).
A short description of test [6]: qHTS assay to identify small molecule antagonists of the androgen receptor (AR) signaling pathway using the MDA cell line - cell viability counter screen (AID 743041; also: % is scaled to controls: 0 for no effect and ±100 for the full control effect; nearly all actives have a fitted effect of over 45% in size). An outline of the steps:
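Cells were plated at 3,000 per well and left 5 h. Compounds in DMSO were then pinned in, followed by R1881. After 16 h at 37C, CellTiter-Fluor fluorescence gave viability.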

Test [7] addresses Androgen receptor (Homo sapiens) (UniProt P10275). Briefly: qHTS assay to identify small molecule antagonists of the androgen receptor (AR) signaling pathway (AID 743035; active = well fitted inhibition curve with a large enough effect in the signal ratio in the repeat runs, not every such curve was filed as active; the % refers to the signal ratio; also: potency is read from the fitted curve at half-maximal effect). A digest of the protocol: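 Cell line: GeneBLAzer AR-UAS-bla GripTite (HEK293). Stimulus: R1881 added after compound. Exposure: 16 h, 37C, 5% CO2. Readout: LiveBLAzer B/G FRET fluorescence after 2 h at room temperature.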

For test [8] the target is unchanged. Briefly: qHTS assay to identify small molecule agonists of the androgen receptor (AR) signaling pathway using the MDA cell line (AID 743040; also: % is scaled to controls: 0 for no effect and ±100 for the full control effect; nearly all actives have a fitted effect of over 20% in size). The conditions noted are these: MDA-kb2 AR-luc cells, MMTV luciferase, 16 h, stronger effect = higher value. An outline of the steps:
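Cells plated, 5 h at 37C/0% CO2; compound or DMSO pinned; 16 h at 37C; ONE-Glo added; luminescence measured after 30 min at room temperature. Reporter line: MDA-kb2 with MMTV-luciferase responsive to AR and GR.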

Test [9] has the same target. Briefly: qHTS assay to identify small molecule antagonists of the androgen receptor (AR) signaling pathway using the MDA cell line (AID 743042; also: nearly all actives have a fitted effect of over 55% in size; also: potency is read from the fitted curve at half-maximal effect). A digest of the protocol:
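Antagonist mode: compounds plus R1881 agonist added to MDA-kb2 AR-luc cells, incubated 16 h at 37C. Luciferase reporter luminescence quantified, with multiplexed CellTiter-Fluor readout for cell viability.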

“And” between values parts separate entries of the source, which are not always exact repeats. Equal entries are not always repeated. Records with an inconclusive call do not appear. More than one record can exist for a structure, and the calls need not agree. The source made the active and inactive calls. Unless noted, calls follow the shape of the dose curve; as a rule, active = well fitted curve in the direction sought with a large enough effect in the repeat runs; inconclusive = weak or mixed curves; inactive = no such curve, though single readings can be large; an effect the other way counts as inactive or inconclusive.

Chain of Androgen receptor (Homo sapiens) (P10275 whole entry, looked up): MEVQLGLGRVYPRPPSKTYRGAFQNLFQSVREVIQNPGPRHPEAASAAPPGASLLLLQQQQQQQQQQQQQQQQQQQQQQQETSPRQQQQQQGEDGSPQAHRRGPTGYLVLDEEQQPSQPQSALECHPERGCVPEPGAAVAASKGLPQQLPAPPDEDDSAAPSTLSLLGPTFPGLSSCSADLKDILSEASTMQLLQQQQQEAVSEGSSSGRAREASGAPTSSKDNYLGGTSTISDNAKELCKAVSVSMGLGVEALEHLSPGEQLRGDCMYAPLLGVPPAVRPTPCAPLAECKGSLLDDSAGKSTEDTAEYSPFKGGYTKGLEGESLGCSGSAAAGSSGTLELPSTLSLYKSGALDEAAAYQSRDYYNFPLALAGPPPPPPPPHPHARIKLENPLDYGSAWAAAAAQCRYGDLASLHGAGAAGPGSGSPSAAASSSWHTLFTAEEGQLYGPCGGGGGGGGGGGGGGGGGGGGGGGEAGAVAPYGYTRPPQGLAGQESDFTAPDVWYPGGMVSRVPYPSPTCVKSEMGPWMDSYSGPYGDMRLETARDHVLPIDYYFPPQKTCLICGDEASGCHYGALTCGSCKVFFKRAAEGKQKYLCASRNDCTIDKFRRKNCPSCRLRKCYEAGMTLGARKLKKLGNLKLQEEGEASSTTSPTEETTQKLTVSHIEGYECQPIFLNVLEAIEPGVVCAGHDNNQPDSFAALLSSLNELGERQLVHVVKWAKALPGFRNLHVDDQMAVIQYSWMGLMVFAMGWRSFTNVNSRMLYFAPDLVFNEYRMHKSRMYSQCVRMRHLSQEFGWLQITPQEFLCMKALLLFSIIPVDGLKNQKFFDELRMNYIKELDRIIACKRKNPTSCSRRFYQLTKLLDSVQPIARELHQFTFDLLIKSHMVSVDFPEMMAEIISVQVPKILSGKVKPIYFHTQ

Turning to `Cc1cc(Cl)ccc1N=CN(C)C`, the Potency result in test [1], in test [2], in [3], in [4], in test [5] and in [6] was “inactive” in each case.

As to `CCCCC(C#N)(Cn1cncn1)c1ccc(Cl)cc1` (centres undefined), the Potency result in test [1], in test [5] and in [6] was “inactive” each time. Moreover, the Potency in test [2] was 61.1 µM (active); in [3], 60.9 µM (active) and 19.3 µM (active); in test [4], 60.9 µM (active).

Turning to `O=NN1CCOCC1`, the Potency entry in test [1], in test [2], in [3], in test [4], in test [5] and in test [6] was “inactive” in each case.

On to `COc1ccc(CO)cc1`, for which the Potency entry in test [1], in [2], in [3], in test [4], in [5] and in test [6] was “inactive” in each case.

`N#CCCCCC#N`: the Potency entry in [1], in test [2], in [3], in test [4], in test [5] and in [6] was “inactive” each time.

Take `CN(C)c1ccccc1`: the Potency entry in test [1], in [2], in [3], in [4], in test [5] and in test [6] was “inactive” in each case.

For `CNC(=S)S`, the Potency result in [1], in test [2], in test [3], in [4], in [5] and in test [6] was “inactive” throughout.

With `ClC(Cl)=C(Cl)C(Cl)=C(Cl)Cl`, the Potency result in test [1], in test [2], in [3], in [4], in test [5] and in [6] was “inactive” each time.

On to `CC(C)(c1ccccc1)c1ccc(O)cc1`, for which the Potency result in test [1] and in test [6] was “inactive” each time. Also, the Potency in test [2] was 21.7 µM (active); in test [3], 60.6 µM (active) and 17.2 µM (active); in test [4], 13.7 µM (active); in [5], 38.6 µM (active) and 49 µM (active).

As for `COc1ccc(C=O)cc1OC`, the Potency result in [1], in test [2], in test [3], in [4], in [5] and in test [6] was “inactive” in each case.

Turning to `Clc1ccccc1-c1nnc(-c2ccccc2Cl)nn1`, the Potency result in test [1], in [2], in test [3], in test [4], in test [5] and in [6] was “inactive” in each case.

For the compound `CCCCSP(=O)(SCCCC)SCCCC`, the Potency entry in [1], in test [3], in [4], in test [5] and in [6] was “inactive” throughout. In addition, the Potency in [2] was 61.1 µM (active).

Consider `CC1CC(=O)O1` (centres undefined), for which the Potency result in test [1], in test [2], in [3], in test [4], in test [5] and in test [6] was “inactive” each time.

As to `CCOP(=S)(OCC)SCn1c(=O)oc2cc(Cl)ccc21`, the Potency entry in [1], in test [5] and in test [6] was “inactive” in each case. Further, the Potency in test [2] is 27.3 µM (active); in test [3], 32.9 µM (active) and 27.3 µM (active); in test [4], 46.4 µM (active) and 30.6 µM (active).

As to `c1ccc2c(c1)Nc1ccccc1S2`, the Potency result in [1], in test [5] and in [6] was “inactive” throughout. In [4], the Potency was 40.9 µM (active).

In the case of `CCOP(=O)(OCC)OCC`, the Potency result in test [1], in [2], in test [3], in test [4], in [5] and in [6] was “inactive” in each case.

For the compound `CCN(CC)C(=O)C(C)Oc1cccc2ccccc12` (centres undefined), the Potency entry in [1] and in test [6] was “inactive” throughout. The Potency in test [2] was 10.9 µM (active); in test [3], 54.9 µM (active) and 17.2 µM (active); in test [4], 17.2 µM (active).

With `C[C@]12CCC(=O)C=C1CC[C@@H]1[C@@H]2CC[C@@]2(C)[C@H]1CC[C@]2(C)O`, the Potency was 15.5 µM (active) in test [1]; 29.8 µM (active) and 26.6 µM (active) and 21.7 µM (active) in [2]; 26.6 µM (active) and 29.8 µM (active) and 26 µM (active) in test [3]; 29.8 µM (active) and 26.6 µM (active) and 26.7 µM (active) in test [4]. In addition, the Potency entry in [5] and in test [6] was “inactive” throughout.

Take `NN=C(N)N`: the Potency entry in [1], in [2], in [4], in test [5] and in [6] was “inactive” each time.

In the case of `CCCCOC(=O)COC(=O)c1ccccc1C(=O)OCCCC`, the Potency result in test [1], in test [2], in test [3], in test [4], in [5] and in [6] was “inactive” throughout.

`C[N+](C)(C)C`: the Potency result in [1], in [2], in [3], in [4], in test [5] and in test [6] was “inactive” in each case.

In the case of `COP(=O)(NC(C)=O)SC` (centres undefined), the Potency entry in test [1], in test [5] and in test [6] was “inactive” in each case. Moreover, the Potency entry is “inactive and 68.6 µM (active)” in test [2]; “inactive and 27.3 µM (active)” in test [3]; “inactive and 30.6 µM (active)” in test [4].

With `ClCC(Cl)CCl`, the Potency result in [1], in test [2], in test [3], in test [4], in test [5] and in test [6] was “inactive” throughout.

`CCNc1nc(Cl)nc(NC(C)(C)C#N)n1`: the Potency result in [1], in test [2], in [3], in test [4], in [5] and in test [6] was “inactive” each time.

In the case of `Oc1ccc(Cl)cc1Cc1ccccc1`, the Potency in [2] was 21.1 µM (active) and 6.19 µM (active); in [3] it was 26.6 µM (active) and 54.5 µM (active) and 21.3 µM (active); in test [4] it was 29.8 µM (active) and 48.6 µM (active) and 16.5 µM (active); in test [5] it was “inactive and 38.9 µM (active) and 39.4 µM (active)”; in test [7] it was 19.5 µM (active); in test [9], “inactive and 54.5 µM (active)”. Moreover, the activity change was -0.884% (inactive) and -9.7% (inactive) in test [8] (at 70.3 µM (top of the series)); -7.19% (inactive) in [8] (at 95 µM (top of the series)). For the same compound, in test [6], the Potency entry was “inactive”.

The values above are taken from PubChem BioAssay (Tox21).
